This note sets out measurements from PubChem BioAssay (NCATS).

Inconclusive results are not listed. Activity calls are given as the source filed them. Calls follow the shape of the dose curve; as a rule, active = well fitted cell-killing curve with a large enough effect; inconclusive = small, poorly fitted or top-dose-only effect, or effect the other way; inactive = no such curve, though single readings can be large or run the other way.
Potency is read from the fitted curve at half-maximal effect.

The assay can be described thus: Viability qHTS for spleen associated tyrosine kinase inhibitor (SYKi) naive MV4-11 cells (AID 1963823). Also: nearly all actives have a fitted effect of over 40% in size. The settings on record: MV4-11 AML viability, CellTiter-Glo luminescence, 72 h; series mostly up to 45 µM; viability (% of control): at the top concentration. The method in brief: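 Viability of MV4-11 AML cells lacking prior SYK inhibitor exposure is scored by CellTiter-Glo luminescence following 72 hr compound incubation at 37 C, 5% CO2, seeded at 500 cells per well.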
In general terms: qHTS replaces the single test concentration by a dilution series.
`COc1cc(Nc2nc3c(s2)CCCC3c2ccccc2)ccc1-n1cnc(C)c1` (stereo not drawn): the viability (% of control) was 89.8% [at 9.25 µM] (inactive).
For `CCc1nn(CCO)c(CC)c1Oc1cc(C#N)cc(C#N)c1`, the “viability (% of control)” value was 52.6% (inactive).
Still for that read-out and setting: the same measure for `COc1c2c(c(C)c3c1C(=O)OC3)OC1(C)CC(O)C34OC(O)(CCC3(C)C1C2)OC4(C)C` (stereo not drawn): 63.9% [at 17.3 µM] (inactive); for `C/C=C1\[C@H](OC2OC(COC3OC(CO)C(O)C(O)C3O)C(O)C(O)C2O)OC=C(C(=O)OC)[C@H]1CC(=O)OCCc1ccc(O)cc1` (stereo partly drawn): 85.3% [at 17.3 µM] (inactive).
As to `CC(O)(C(=O)O)C1CCC2(C)C1CCC1(C)C2CCC2C3(C)CCC(O)C(C)(COC4OC(CO)C(O)C(O)C4O)C3CCC21C` (stereo not drawn), the “viability (% of control)” value is 57.5% [at 17.3 µM] (inactive).
`COC(=O)c1ccccc1O[C@@H]1O[C@H](CO)[C@@H](O)[C@H](O)[C@H]1O[C@@H]1O[C@@H](C)[C@H](O)[C@@H](O)[C@H]1O`: the “viability (% of control)” value is 88.2% [at 17.3 µM] (inactive).
On to `Cc1nc(Nc2ccc(F)cc2)nc(N2CCc3ccccc3C2C)c1C` (stereo not drawn), for which the Potency is 20.6 µM (active).
Regarding `CC(C)C1=CCC(C)(O)C(OC2OC(CO)C(O)C(O)C2O)C1` (stereo not drawn), the “viability (% of control)” value was 81.5% (inactive).
